Records with an inconclusive call do not appear. Values without a mark were called inactive. Activity calls are given as the source filed them. Calls come from the whole dose curve; as a rule, active = well fitted inhibition curve with a large enough effect; inconclusive = small, poorly fitted or top-dose-only effect; inactive = flat fitted curve, though single readings scatter.
Each compound was assayed against Voltage-gated inwardly rectifying potassium channel KCNH2 (Homo sapiens) (UniProt Q12809) (assay: qHTS Assay for Small Molecule Inhibitors of the Human hERG Channel Activity (AID 588834;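 note: lower thallium flux fluorescence means stronger hERG block; nearly all actives have a fitted effect of over 50% in size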; for activity change, negative = inhibition: top concentration of the series differs between compounds)). Conditions: U2OS BacMam hERG, FluxOR thallium flux fluorescence; series mostly up to 46.1 µM; activity change, negative = inhibition: at the top concentration.
Text: NIH Chemical Genomics Center [NCGC]
National Institutes of Environmental Health Sciences [NIEHS]
National Toxicology Program [NTP]
We have developed a 1536-well cell-based assay for quantitative high throughput screening (qHTS) to determine in vitro hERG channel blockage as a measure of cardio toxicity with small molecules. This particular assay uses the U2OS cell line which is derived from human osteosarcoma.
NCGC Assay Protocol Summary:
HERG assay (FluxORTM thallium flux assay) was initially developed by Invitrogen/Molecular Probes, and then miniaturized into 1536-well plate in a homogeneous format by NCGC. This assay measures the activity of potassium channel using thallium dye (FluxOR) flux as surrogate measurement for potassium into the cells with a FDSS-7000 kinetic plate reader (Hamamatsu Corp., Hamamatsu City, Japan). The hERG ion channel is transduced into mammalian cells (U2OS) using a baculovirus (Bacmam) construct harboring the hERG K+ ion channel. So far we screened LOPAC1280 library (Sigma), the NTP collection of 1408 compounds, and the NCGC Pharmaceutical Collection (NPC), in which many well defined HERG blockers are present. The rank order potencies of many of these compounds are similar to that of other HERG assays (membrane potential, Rb+ flux, patch clamp, etc). This quick and homogeneous assay is also found to be sensitive, specific, and robust.
Using the FluxORTM thallium flux assay, the activity of potassium channel using thallium dye (FluxOR) flux as surrogate measurement for potassium into the cells was measured in the U2OS cell line transduced with hERG K+ ion channel using a baculovirus (Bacmam) using Opti-MEM medium (Invitrogen) containing 2% fetal calf serum (FCS, HyCone) following loading buffer addition, compound treatment for around 10 minutes and finally adding stimulation buffer. The assay was performed in black clear Kalypsys 1536-well plates. In the screen, Astemizole was used as positive controls. Library compounds were measured for their ability to cause hERG channel blockage in the cell line, as reflected by a decrease in fluorescence intensity, in a concentration-dependent manner. […] AC50 values were determined from concentration-response data modeled with the standard Hill equation.
qHTS protocol for hERG-U2OS cellular assay
[Step] [Parameter] [Value] [Description]
1. Day 1: Replace medium in 70-80% confluent T225 flask with 2.5 mL of hERG-BacMam virus plus 12.5 mL of phosphate buffered saline (PBS) (corresponding roughly to a multiplicity of infection ratio of 100 virus particles/cell)
2. Incubation: 4 hrs @ room Temperature in Dark
3. Reagent; Remove virus; wash once with 25 ml DPBS
4. Reagent; 35 ml culture medium
5. Incubation; 37 °C overnight
6. Day2: Reagent; 3 uL; 2000 U2OS cells/well
7. Time; 4 hr; 37 °C incubation
8. Loading buffer; 1 uL; 0.7X;
9. Incubation: 1hr @ RT in Dark.
12. Time; 10min; 37 °C incubation
13. Read fluorescence Intensity on FDSS for 10 Sec with 1 sec interval
14. Reagent; 1 uL; stimulation buffer
15. Read fluorescence Intensity on FDSS for 2 min with 1 sec interval
16. Detection; Fluorescence Intensity; FDSS
% is set by controls: 0 for no effect and ±100 for the full control effect; potency is the fitted concentration of half-maximal effect.

Voltage-gated inwardly rectifying potassium channel KCNH2 (Homo sapiens), sequence (Q12809 whole entry, looked up): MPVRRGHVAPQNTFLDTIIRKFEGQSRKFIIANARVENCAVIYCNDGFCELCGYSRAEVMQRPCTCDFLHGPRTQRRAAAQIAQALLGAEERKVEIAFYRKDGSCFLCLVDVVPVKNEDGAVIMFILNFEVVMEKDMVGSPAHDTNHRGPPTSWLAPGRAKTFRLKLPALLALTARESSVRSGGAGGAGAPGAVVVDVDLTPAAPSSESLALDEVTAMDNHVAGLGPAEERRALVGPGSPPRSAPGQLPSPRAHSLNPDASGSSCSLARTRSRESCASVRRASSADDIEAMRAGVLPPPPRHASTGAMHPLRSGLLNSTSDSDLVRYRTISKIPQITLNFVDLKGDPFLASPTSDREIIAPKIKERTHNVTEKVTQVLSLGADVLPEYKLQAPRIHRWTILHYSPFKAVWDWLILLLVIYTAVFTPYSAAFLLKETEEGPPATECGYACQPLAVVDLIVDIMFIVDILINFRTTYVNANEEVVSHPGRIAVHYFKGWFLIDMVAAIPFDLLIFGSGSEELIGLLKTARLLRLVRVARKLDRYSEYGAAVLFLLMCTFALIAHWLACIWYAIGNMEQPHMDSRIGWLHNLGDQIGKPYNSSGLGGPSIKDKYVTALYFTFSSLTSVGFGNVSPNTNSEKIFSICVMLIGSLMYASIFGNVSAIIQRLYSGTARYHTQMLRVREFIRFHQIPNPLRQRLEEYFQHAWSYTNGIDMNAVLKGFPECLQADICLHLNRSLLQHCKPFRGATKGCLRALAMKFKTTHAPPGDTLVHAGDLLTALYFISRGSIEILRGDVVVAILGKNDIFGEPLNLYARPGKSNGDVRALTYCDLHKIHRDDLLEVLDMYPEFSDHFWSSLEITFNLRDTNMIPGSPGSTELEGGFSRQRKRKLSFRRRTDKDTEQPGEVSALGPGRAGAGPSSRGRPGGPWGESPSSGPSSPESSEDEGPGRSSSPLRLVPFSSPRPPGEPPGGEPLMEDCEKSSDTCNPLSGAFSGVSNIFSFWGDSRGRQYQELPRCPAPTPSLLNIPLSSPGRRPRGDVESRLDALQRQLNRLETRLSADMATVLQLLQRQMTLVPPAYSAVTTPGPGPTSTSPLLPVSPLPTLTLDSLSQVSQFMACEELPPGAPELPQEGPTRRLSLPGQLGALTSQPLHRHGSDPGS

Structure (SMILES) | activity change, negative = inhibition | Potency
O[C@H]1[C@H]2[C@H](O)CCCN2C[C@H]1O | 3.66% | 
C=CCN1C[C@@H](C)N([C@H](c2ccc(C(=O)N(CC)CC)cc2)c2cccc(OC)c2)C[C@@H]1C |  | 4.47 µM (active)
COC1=CC=C2[C@H]3Cc4ccc(OC)c5c4[C@@]2(CCN3C)[C@H]1O5 | -2.06% [at 20.6 µM] | 
C[N+]1(C)CCOC(O)(c2ccc(-c3ccc(C4(O)C[N+](C)(C)CCO4)cc3)cc2)C1 (stereo not given) | 15.7% | 
NC(C(=O)O)c1cc(=O)[nH]o1 (stereo not given) | 7.78% | 
Cc1ccccc1-n1c(CF)nc2ccc(N)cc2c1=O | 8.42% | 
[O]=[Cr](=[O])([OH])[O][Cr](=[O])(=[O])[OH] |  | inactive
ClCC1CO1 (stereo not given) |  | inactive
CCCn1c(=O)c2[nH]c(C3CCCC3)nc2n(CCCOC(=O)c2ccc(S(=O)(=O)F)cc2)c1=O |  | 14.1 µM (active)
CC(=O)O[C@H]1CC[C@H]2[C@@H]3CCC4=CC(=O)CCC4=C3C=C[C@]12C | 11% | 
CCN(CC)c1ncnc2c1ncn2[C@@H]1O[C@H](COP(=O)(O)OP(=O)(O)C(Br)(Br)P(=O)(O)O)[C@@H](O)[C@H]1O | 4.99% | 
COc1ccc2c(c1)/C(=C/c1cnc[nH]1)C(=O)N2 | 1.48% | 
CC(=O)O[C@H]1C[C@H](O[C@H]2[C@@H](O)C[C@H](O[C@H]3[C@@H](O)C[C@H](OC4CC[C@@]5(C)[C@H](CC[C@@H]6[C@@H]5CC[C@]5(C)[C@@H](C7=CC(=O)OC7)CC[C@]65O)C4)O[C@@H]3C)O[C@@H]2C)O[C@H](C)[C@H]1O[C@@H]1O[C@H](CO)[C@@H](O)[C@H](O)[C@H]1O (stereo not given in full) | -0.999% | 
CCCCCl |  | inactive
CNC(=O)Oc1ccccc1C(=O)Nc1ccccc1 | -5.41% | 
C[C@]12CC[C@H]3[C@@H](CCC4=C(O)C(=O)CC[C@@H]43)[C@@H]1CC[C@@H]2OC(=O)CCC1CCCC1 | -12.4% | 
O=C1C=C2C=C[C@@H]3C[C@@]2(O1)[C@H]1CCCCN31 | 7.29% | 
CN[C@H]1C[C@@H](N)[C@H](O)[C@@H](O[C@@H]2O[C@H](CO)[C@H](O)[C@@H]3OC4(O[C@H]23)O[C@H](C(N)CO)[C@H](O)[C@H](O)[C@H]4O)[C@@H]1O (stereo not given in full) | 1.51% | 
CCCC(=O)OC(C(Cl)(Cl)Cl)P(=O)(OC)OC (stereo not given) | 26.9% | 
O=S(=O)(O)c1cc(O)ccc1O | 3.89% [at 20.6 µM] | 

Structure (SMILES) | activity change, negative = inhibition | Potency
C[C@H]1CC[C@@H]2[C@@H](C)[C@H]3[C@H](C[C@H]4[C@@H]5CC=C6CC(O[C@@H]7O[C@H](CO)[C@H](O)[C@H](O[C@@H]8O[C@H](CO)[C@@H](O)[C@H](O)[C@H]8O)[C@H]7O[C@H]7O[C@@H](C)[C@H](O)[C@@H](O)[C@H]7O)CC[C@]6(C)[C@H]5CC[C@]34C)N2C1 (stereo not given in full) | 1.89% | 
CCCN(CCC)CCc1c[nH]c2ccc(C(N)=O)cc12 |  | 6.31 µM (active)
NCC(CP(=O)(O)O)c1ccc(Cl)cc1 (stereo not given) | 18.7% | 
NC(=O)COc1c(F)cc(SCCNS(=O)(=O)c2ccccc2)cc1F | 1.5% | 
C[C@@H](Cc1ccccc1)NCCC(c1ccccc1)c1ccccc1 |  | 0.631 µM (active)
Oc1cc(Cl)c(Cl)cc1Cl |  | inactive
NCC[C@H](O)C(=O)N[C@@H]1C[C@H](N)[C@@H](O[C@H]2O[C@H](CN)[C@@H](O)[C@H](O)[C@H]2N)[C@H](O[C@@H]2O[C@H](CO)[C@@H](O)[C@H]2O)[C@H]1O | 20.8% [at 20.6 µM] | 
CCCC(C)C1(CC)C(=O)NC(=O)NC1=O (stereo not given) | 3.04% | 
c1ccc2sc(SNC3CCCCC3)nc2c1 | 20% | 
NNC(=O)c1ccc(O)cc1 | 2.09% | 
CCOP(=O)(OCC)O/C(=C/Cl)c1ccc(Cl)cc1Cl | -0.198% | 
NCCc1c[nH]c2ccc(C(N)=O)cc12 | 4.18% | 
C=CCN=C=S |  | inactive
CC(=O)OC1CN2CCC1CC2 (stereo not given) | 13.1% | 
CC(Cc1ccccc1)NC=O (stereo not given) | 7.23% | 
CCCN1CCCC2Cc3[nH]ncc3CC21 (stereo not given) |  | inactive
CN1CCc2cccc(Cl)c2CC1 | 0.614% | 
Clc1cc(I)cc(Cl)c1NC1=NCCN1 | -28.8% | 
CCCN(CCC)[C@H]1CCc2c(F)ccc(O)c2C1 |  | 7.08 µM (active)
CCN(CC)C(=O)/C(Cl)=C(\C)OP(=O)(OC)OC | 5.53% | 

— PubChem BioAssay (NCATS)
